For 13 compounds, growth results are on record in PubChem BioAssay (NCI).

Test systems include NCI-H23 lung; NCI-H226 lung; NCI-H322M lung; HOP-62 NSCLC; NCI-H460 lung; HOP-92 NSCLC; NCI-H522 lung; A549/ATCC NSCLC; 786-0 renal; COLO 205 colon.
Test in all cases: NCI-60 one-dose screen, 48 h (100 = growth as untreated, 0 = no growth, -100 = all killed)
Conditions in all cases: 10 µM unless noted

Compounds without any hit were thinned out: in the full panel of roughly 83,000, 20% have a hit.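 The test compound was applied at a single concentration to cells in 96-well plates for 48 hours, and percent growth was recorded.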 Unmarked numbers belong to inactive results. Calls of active or inactive are those of the source. How the source made its calls: active means growth percent below 10; inactive means the rest.

Regarding `COc1cc2oc(-c3cccc(NC(=O)c4cccc(Br)c4)c3)cc(=O)c2c(OC)c1OC`, the growth in the assay with NCI-H23 lung is 57.2%; in the assay on NCI-H226 lung it was 73.7%; with NCI-H322M lung it was 76.4%; in the assay on HOP-62 NSCLC, 55.5%; with NCI-H460 lung, 34.7%; with HOP-92 NSCLC it was 47.5%. The growth is 38.6% in the assay on NCI-H522 lung, 49.3% in the assay with A549/ATCC NSCLC, 59% in the assay with 786-0 renal and 57.8% in the assay on COLO 205 colon.

With `O=C(O)CNC1=C(Cl)C(=O)c2ccccc2C1=O`, the growth in the assay on NCI-H23 lung is 88%; in the assay on NCI-H226 lung, 109%; in the assay on NCI-H322M lung it was 103%; in the assay on HOP-62 NSCLC it was 95.4%; in the assay with NCI-H460 lung, 102%; in the assay on HOP-92 NSCLC, 74.1%. Also, the growth in the assay on NCI-H522 lung is 78.8%; in the assay with A549/ATCC NSCLC, 96.6%; in the assay on 786-0 renal, 101%; in the assay on COLO 205 colon it was 113%.

For `COP(=O)(OC)C(C)(C)CC(=O)CC(C#N)(C#N)C(C#N)C#N`, the growth in the assay on NCI-H23 lung was 98.7%; in the assay with NCI-H226 lung, 92.9%; with NCI-H322M lung it was 99.3%; in the assay with HOP-62 NSCLC, 98.1%; with NCI-H460 lung it was 112%; in the assay on HOP-92 NSCLC, 55.9%. For the same compound, the growth with NCI-H522 lung was 101%; with A549/ATCC NSCLC, 104%; with 786-0 renal it was 105%; in the assay with COLO 205 colon it was 107%.

`O=C1/C(=C/c2ccc(F)cc2)COc2ccc(O)c(O)c21`: the growth in the assay on NCI-H23 lung is 44.3%; with NCI-H226 lung, 79.6%; in the assay with NCI-H322M lung, 39.9%; in the assay with HOP-62 NSCLC, 8.74% (active); with NCI-H460 lung, 48.6%; in the assay with HOP-92 NSCLC it was 6.21% (active). Besides, the growth in the assay on NCI-H522 lung is -65.1% (active); in the assay on A549/ATCC NSCLC it was 47.4%; in the assay with 786-0 renal it was -47.6% (active); in the assay on COLO 205 colon, 28%.

For the compound `Cn1cc(-c2csc(-c3c[nH]c4ccc(Br)cc34)n2)c2cnccc21`, the growth with NCI-H23 lung is -64.2% (active); in the assay with NCI-H226 lung it was -55.7% (active); in the assay on NCI-H322M lung, -44.5% (active); in the assay with HOP-62 NSCLC it was -66.7% (active); in the assay with NCI-H460 lung, -82.4% (active); in the assay on HOP-92 NSCLC it was -86.2% (active). In addition, the growth was -66.8% (active) in the assay on NCI-H522 lung, -77.5% (active) with A549/ATCC NSCLC, -90.5% (active) in the assay with 786-0 renal and -72.9% (active) in the assay with COLO 205 colon.

With `CCOC(=O)c1cn2ncnc(Oc3ccc(NC(=O)NC4CCCCC4)c(Cl)c3)c2c1C`, the growth in the assay with NCI-H23 lung is 68.8%; in the assay with NCI-H226 lung, 92.6%; with NCI-H322M lung it was 85.2%; in the assay on HOP-62 NSCLC, 79.9%; in the assay with NCI-H460 lung it was 96.4%; in the assay on HOP-92 NSCLC, 86.8%. Moreover, the growth with NCI-H522 lung was 67.1%; in the assay on A549/ATCC NSCLC, 58.7%; with 786-0 renal, 81.6%; in the assay with COLO 205 colon, 96.9%.

`CCc1nc2c(=O)[nH]cnc2o1`: the growth was 107% in the assay on NCI-H23 lung; 96.4% with NCI-H226 lung; 97.8% in the assay with NCI-H322M lung; 100% in the assay on HOP-62 NSCLC; 105% with NCI-H460 lung; 72.2% with HOP-92 NSCLC. Besides, the growth in the assay on NCI-H522 lung was 108%; in the assay with A549/ATCC NSCLC, 99.7%; in the assay with 786-0 renal, 110%; in the assay on COLO 205 colon, 110%.

`CN1CCN(C(=O)OCc2ccc3c(Cl)cc(Cl)c(O)c3n2)CC1`: the growth in the assay with NCI-H23 lung is 59.6%; with NCI-H226 lung, 98.3%; in the assay on NCI-H322M lung, 60%; in the assay on HOP-62 NSCLC, 45.9%; in the assay with NCI-H460 lung, 66.8%; in the assay on HOP-92 NSCLC, 71.1%. Besides, the growth in the assay on NCI-H522 lung was 79.6%; in the assay on A549/ATCC NSCLC it was 62.5%; in the assay with 786-0 renal, 86.6%; in the assay on COLO 205 colon, 107%.

With `N#C/C(=C\c1ccc(Br)cc1)n1nnc2ccc(F)cc21`, the growth with NCI-H23 lung is 16%; in the assay on NCI-H226 lung, 2.99% (active); in the assay on NCI-H322M lung it was 9.42% (active); in the assay with HOP-62 NSCLC it was 31.4%; in the assay on NCI-H460 lung it was -35.9% (active); in the assay with HOP-92 NSCLC it was 36.7%. The growth with NCI-H522 lung is -18.2% (active); in the assay with A549/ATCC NSCLC it was 16.6%; with 786-0 renal, -73.8% (active); in the assay with COLO 205 colon, -12.9% (active).

Consider `CC(=O)n1nc(C(=O)OC(C)C)c2cc(C)c(C)cc21`, for which the growth in the assay on NCI-H23 lung was 95.2%; in the assay with NCI-H226 lung, 96.4%; in the assay with NCI-H322M lung, 101%; with HOP-62 NSCLC it was 92.1%; in the assay with NCI-H460 lung, 98.7%; in the assay on HOP-92 NSCLC, 67.1%. Besides, the growth is 88.8% with NCI-H522 lung, 82.2% in the assay with A549/ATCC NSCLC, 80.9% in the assay with 786-0 renal and 102% in the assay on COLO 205 colon.

On to `CCN1C(=O)N(CC)C2C1NN=c1s/c(=C\c3ccc(Cl)cc3Cl)c(=O)n12` (stereo not given), for which the growth is 28.4% in the assay with NCI-H23 lung; 48.8% in the assay on NCI-H226 lung; 42.4% in the assay on NCI-H322M lung; 33.5% in the assay with HOP-62 NSCLC; 5.72% (active) with NCI-H460 lung; 50.8% with HOP-92 NSCLC. Further, the growth in the assay with NCI-H522 lung was -8.78% (active); in the assay with A549/ATCC NSCLC, 14.6%; in the assay on 786-0 renal, 20.6%; in the assay on COLO 205 colon it was -7.91% (active).

On to `O=[N+]([O-])C1C(c2ccccc2)C12c1ccccc1-c1ccccc12` (stereo not given), for which the growth was 7.97% (active) in the assay with NCI-H23 lung; 15% with NCI-H226 lung; 29.3% with NCI-H322M lung; 34.2% in the assay with HOP-62 NSCLC; -14.3% (active) in the assay on NCI-H460 lung; -3.91% (active) in the assay on HOP-92 NSCLC. The growth in the assay on NCI-H522 lung was -13.8% (active); in the assay on A549/ATCC NSCLC, 8.59% (active); in the assay on 786-0 renal, 4.98% (active); with COLO 205 colon, 14.9%.

As for `N#Cc1c(-c2ccc(Cl)cc2)nc(NN=Cc2cccc(O)c2)nc1N1CCOCC1`, the growth is 100% in the assay on NCI-H23 lung; 92.9% in the assay on NCI-H226 lung; 86.3% in the assay with NCI-H322M lung; 87.8% with HOP-62 NSCLC; 77.9% in the assay on NCI-H460 lung; 63.3% with HOP-92 NSCLC. Besides, the growth in the assay with NCI-H522 lung was 74.8%; in the assay on A549/ATCC NSCLC, 72.7%; with 786-0 renal, 64.3%; with COLO 205 colon, 85.7%.
